For five compounds, composite z-score, composite Z-score and z-score results are on record in PubChem BioAssay.

For one test, the target named is Albumin (Bos taurus) (UniProt P02769). As to the kind of experiment: compounds binding labelled BSA control protein – biochemical, small-molecule microarray, Alexa647 label, 635/667 nm fluorescence, artefact control for SMM control protein annotation, profiling panel (AID 1118).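 Further: score merges 667 nm emission intensity and signal-to-noise per printed compound spot.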 Particulars: BSA-A647 binding, fluorescence 635 nm, higher = more signal.
Sequence of Albumin (Bos taurus) (P02769 whole entry, looked up): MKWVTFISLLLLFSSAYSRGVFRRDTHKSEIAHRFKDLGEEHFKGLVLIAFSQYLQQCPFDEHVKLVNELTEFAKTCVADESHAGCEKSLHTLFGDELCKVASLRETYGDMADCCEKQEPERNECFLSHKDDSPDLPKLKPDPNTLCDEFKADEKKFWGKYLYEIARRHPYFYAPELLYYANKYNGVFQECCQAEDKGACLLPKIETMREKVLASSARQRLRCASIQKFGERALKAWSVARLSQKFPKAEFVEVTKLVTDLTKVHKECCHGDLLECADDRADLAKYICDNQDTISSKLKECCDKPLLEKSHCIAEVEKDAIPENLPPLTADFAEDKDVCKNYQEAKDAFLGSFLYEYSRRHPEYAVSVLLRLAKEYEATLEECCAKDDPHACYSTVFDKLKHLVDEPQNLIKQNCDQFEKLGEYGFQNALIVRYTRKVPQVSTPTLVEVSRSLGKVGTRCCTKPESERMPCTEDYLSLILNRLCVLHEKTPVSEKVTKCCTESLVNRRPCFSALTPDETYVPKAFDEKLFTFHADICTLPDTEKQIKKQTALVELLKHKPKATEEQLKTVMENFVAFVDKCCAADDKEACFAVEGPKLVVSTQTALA
Test [1] in a line: probe aXIP binding to arrayed compounds – biochemical, NeuroSMM set, 635/667 nm fluorescence, primary screen (AID 1119).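 Further: probe is the protein aXip251-270 applied at 1 µg/mL to compound-printed slides; binding of probe to printed compounds measured as 667 nm fluorescence plus signal to noise.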 Particulars: small-molecule microarray, higher = more signal, called active from +8 up or from −8 down.
A short description of test [2]: probe aNOTCH3 binding on compound microarray – biochemical, small-molecule microarray, 635/667 nm fluorescence, primary screen (AID 1120).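 Further: probe is a biotin-tagged antibody raised against NOTCH3 rather than NOTCH3 protein; score merges spot fluorescence near 667 nm with spot signal to noise.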 The conditions noted are these: higher = more signal.
Test [3] is described as follows: probe aNOTCH2 binding on compound microarray – biochemical, small-molecule microarray, 635/667 nm fluorescence, primary screen (AID 1121).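 Further: score merges feature fluorescence read at 667 nm with its signal to noise.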 The conditions noted are these: higher = more signal.
Test [4] concerns the target Carbonic anhydrase 2 (Homo sapiens) (UniProt P00918). As to the kind of experiment: compounds binding carbonic anhydrase 2 – biochemical, small-molecule microarray, Alexa647-labelled CAII, profiling panel (AID 1122). The conditions noted are these: CAII-A647 binding fluorescence, higher = more signal.
The nature of test [5]: COS7 lysate on small-molecule microarray, probe aHis, 635 nm (AID 1123).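 Further: z-score combines 667nm fluorescence intensity with signal-to-noise per printed compound spot.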 The conditions noted are these: COS7 cell lysate, fluorescence, higher = more signal.
Test [6] can be described thus: probe aLAP1 signal on lysate-treated microarray – cell lysate, small-molecule microarray, COS7 lysate, primary screen (AID 1124).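 Further: lysate comes from COS7 cells expressing LAP1 and is applied at 0.3 µg/mL; score merges spot fluorescence near 667 nm with signal-to-noise over triplicate slides.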 Particulars: probe aLAP1, fluorescence, higher = more signal.
The next test concerns Sam68 (KHDRBS1). As to the kind of experiment: compounds binding KHDRBS1 protein – biochemical, small-molecule microarray, 635 nm fluorescence, primary screen (AID 1125).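 Further: score merges 667 nm channel intensity with signal to noise over triplicate slides.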 The conditions noted are these: higher = more signal.
The test system of test [7] is Chordin-like protein 2 (CHRDL2). As to the kind of experiment: compounds binding chordin-like 2 – biochemical, small-molecule microarray, 635 nm fluorescence, primary screen (AID 1126).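 Further: printed compound slides probed with Chrdl2 protein at 4 µg/mL for 1 h at 4 C; score merges 667 nm emission intensity with signal to noise over three replicate slides.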 The conditions noted are these: fluorescence 635 nm, higher = more signal.
Test [8] deals with Concanavalin-A (Canavalia ensiformis) (UniProt P02866). As to the kind of experiment: compounds binding concanavalin A lectin – biochemical, small-molecule microarray, Alexa647 label, 635 nm, artefact control for SMM control protein annotation, primary screen (AID 1127).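 Further: z combines 667 nm emission intensity with signal-to-noise across three replicate slides.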 The conditions noted are these: ConA-A647 binding fluorescence, higher = more signal.
Sequence of Concanavalin-A (Canavalia ensiformis) (P02866 whole entry, looked up): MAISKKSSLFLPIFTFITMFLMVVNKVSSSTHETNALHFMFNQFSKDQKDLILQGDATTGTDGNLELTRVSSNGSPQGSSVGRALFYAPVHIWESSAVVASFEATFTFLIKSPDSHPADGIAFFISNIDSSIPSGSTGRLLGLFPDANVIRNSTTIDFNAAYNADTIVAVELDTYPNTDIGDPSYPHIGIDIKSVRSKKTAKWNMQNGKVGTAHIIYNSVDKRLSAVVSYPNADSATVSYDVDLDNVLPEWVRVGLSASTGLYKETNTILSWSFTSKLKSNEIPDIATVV
A short description of test [9]: compounds binding Alexa647 anti-His antibody – biochemical, small-molecule microarray, 635 nm fluorescence, artefact control for SMM control protein annotation, primary screen (AID 1128).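 Further: score merges feature fluorescence with signal-to-noise for each printed compound spot.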 The conditions noted are these: higher = more signal.
Test [10] relates to Human papillomavirus type 1a E7 protein (residues 1-88). As to the kind of experiment: HPV1a E7 small-molecule binders, primary screen, biochemical, small-molecule microarray, residues 1-88, 635 nm (AID 1129). Particulars: small-molecule microarray binding, fluorescence 635 nm; higher = more signal.
Test [11] deals with Focal adhesion kinase 1 (Homo sapiens) (UniProt Q05397). As to the kind of experiment: PTK2 protein binding on printed compound slides – biochemical, small-molecule microarray, 635/667 nm fluorescence, BSA, DTT, primary screen (AID 1130).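 Further: composite of spot emission at 667 nm and signal to noise over triplicate slides.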 The conditions noted are these: 635 nm fluorescence, higher = more signal.
Sequence of Focal adhesion kinase 1 (Homo sapiens) (Q05397 whole entry, looked up): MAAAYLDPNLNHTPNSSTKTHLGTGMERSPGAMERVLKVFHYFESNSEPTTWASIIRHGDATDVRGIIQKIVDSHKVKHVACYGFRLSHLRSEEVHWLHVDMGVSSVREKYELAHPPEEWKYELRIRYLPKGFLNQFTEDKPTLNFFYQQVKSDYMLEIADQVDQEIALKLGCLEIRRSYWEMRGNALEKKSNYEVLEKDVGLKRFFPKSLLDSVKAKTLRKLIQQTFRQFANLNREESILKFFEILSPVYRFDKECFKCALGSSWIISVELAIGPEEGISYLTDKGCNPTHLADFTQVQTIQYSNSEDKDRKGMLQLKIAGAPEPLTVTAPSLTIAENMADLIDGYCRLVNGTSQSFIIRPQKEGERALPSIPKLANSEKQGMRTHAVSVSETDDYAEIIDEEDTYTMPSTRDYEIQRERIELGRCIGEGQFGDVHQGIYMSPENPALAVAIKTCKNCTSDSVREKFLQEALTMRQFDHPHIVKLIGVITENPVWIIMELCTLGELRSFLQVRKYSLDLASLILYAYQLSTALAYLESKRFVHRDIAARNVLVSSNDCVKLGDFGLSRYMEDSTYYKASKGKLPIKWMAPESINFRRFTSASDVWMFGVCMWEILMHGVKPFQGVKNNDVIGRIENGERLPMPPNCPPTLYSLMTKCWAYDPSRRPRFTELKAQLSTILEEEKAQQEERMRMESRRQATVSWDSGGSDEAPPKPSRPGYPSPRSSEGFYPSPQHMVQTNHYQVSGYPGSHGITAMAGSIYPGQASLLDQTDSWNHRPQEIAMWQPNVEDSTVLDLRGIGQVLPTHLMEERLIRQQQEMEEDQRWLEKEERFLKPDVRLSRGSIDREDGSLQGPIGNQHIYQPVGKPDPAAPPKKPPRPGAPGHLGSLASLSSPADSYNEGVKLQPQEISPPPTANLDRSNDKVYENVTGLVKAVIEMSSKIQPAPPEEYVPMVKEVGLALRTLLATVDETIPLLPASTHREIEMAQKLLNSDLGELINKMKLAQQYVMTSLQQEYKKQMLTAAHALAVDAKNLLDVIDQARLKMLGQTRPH
In test [12] the test system is Fibrinogen (Alexa647-labelled). As to the kind of experiment: Alexa647-fibrinogen binding to printed small molecules – biochemical, small-molecule microarray, 635/667 nm fluorescence, artefact control for SMM control-protein annotation, profiling panel (AID 1131).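 Further: z-score merges 667 nm fluorescence with per-spot signal-to-noise over triplicate slides.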 Particulars: fibrinogen-A647 binding fluorescence, higher = more signal.
The target in test [13] is Follistatin (Homo sapiens) (UniProt P19883). As to the kind of experiment: FST protein binding to printed compounds – biochemical, small-molecule microarray, 635/667 nm fluorescence, primary screen (AID 1132). The conditions noted are these: 635 nm fluorescence, higher = more signal.
Sequence of Follistatin (Homo sapiens) (P19883 whole entry, looked up): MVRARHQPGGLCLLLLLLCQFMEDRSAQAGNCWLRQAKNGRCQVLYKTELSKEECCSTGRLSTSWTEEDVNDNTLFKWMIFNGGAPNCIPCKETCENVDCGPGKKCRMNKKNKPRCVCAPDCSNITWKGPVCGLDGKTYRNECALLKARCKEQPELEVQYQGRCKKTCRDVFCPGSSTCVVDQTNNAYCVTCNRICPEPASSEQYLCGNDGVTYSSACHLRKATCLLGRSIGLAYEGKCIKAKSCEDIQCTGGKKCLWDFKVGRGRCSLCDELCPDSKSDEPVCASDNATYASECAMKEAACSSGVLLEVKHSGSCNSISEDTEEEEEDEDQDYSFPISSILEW
The target in test [14] is Fibroblast growth factor 2 (Homo sapiens) (UniProt P09038). As to the kind of experiment: basic fibroblast growth factor binding to printed compounds – biochemical, small-molecule microarray, 635/667 nm fluorescence, primary screen (AID 1133). The conditions noted are these: FGF2, fluorescence 635/667, higher = more signal.
Sequence of Fibroblast growth factor 2 (Homo sapiens) (P09038 whole entry, looked up): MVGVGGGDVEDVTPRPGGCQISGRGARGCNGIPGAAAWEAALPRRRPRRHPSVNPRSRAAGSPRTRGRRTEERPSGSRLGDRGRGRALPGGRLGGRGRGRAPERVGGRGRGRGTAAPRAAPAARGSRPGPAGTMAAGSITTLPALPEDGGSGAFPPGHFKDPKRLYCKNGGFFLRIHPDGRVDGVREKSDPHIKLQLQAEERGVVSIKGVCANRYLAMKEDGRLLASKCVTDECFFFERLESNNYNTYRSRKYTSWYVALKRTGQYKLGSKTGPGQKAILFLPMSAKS
Test [15] can be described thus: JC-1 mitochondrial potential readout, lung cancer cells – cell-based, A549, JC-1 fluorescence, basal, 24 h, 100 nL, profiling panel (AID 1138).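 Further: A549 lung adenocarcinoma cells under basal conditions with no added stimulus; test concentration not given here.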 The conditions noted are these: higher = more signal.
A further test has as its system Lefty1. As to the kind of experiment: Lefty1 protein binding to printed compounds – biochemical, small-molecule microarray, 635/667 nm fluorescence, primary screen (AID 1139). Particulars: fluorescence 635/667, higher = more signal.
The subject of test [16] is wheat germ agglutinin (Triticum aestivum), Alexa647-labelled. As to the kind of experiment: Alexa647-WGA lectin binding to printed small molecules – biochemical, small-molecule microarray, 635/667 nm fluorescence, artefact control for SMM control-protein annotation, profiling panel (AID 1140).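 Further: score merges 667 nm feature emission with signal to noise over triplicate slides.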 Particulars: WGA-A647 binding, 635 nm fluorescence, higher = more signal.
The target of test [17] is Luciferin 4-monooxygenase (Photinus pyralis) (UniProt P08659). As to the kind of experiment: inhibition of purified Photinus pyralis luciferase – biochemical, luminescence, purified enzyme, 2006 set, primary screen (AID 1141).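 Further: cell-free assay with purified firefly luciferase at 100 ng per well in PBS; test concentration not given here.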 Particulars: purified firefly luciferase, SteadyGlo luminescence, 30 min; higher = more signal, called active from +8 up or from −8 down.
Sequence of Luciferin 4-monooxygenase (Photinus pyralis) (P08659 whole entry, looked up): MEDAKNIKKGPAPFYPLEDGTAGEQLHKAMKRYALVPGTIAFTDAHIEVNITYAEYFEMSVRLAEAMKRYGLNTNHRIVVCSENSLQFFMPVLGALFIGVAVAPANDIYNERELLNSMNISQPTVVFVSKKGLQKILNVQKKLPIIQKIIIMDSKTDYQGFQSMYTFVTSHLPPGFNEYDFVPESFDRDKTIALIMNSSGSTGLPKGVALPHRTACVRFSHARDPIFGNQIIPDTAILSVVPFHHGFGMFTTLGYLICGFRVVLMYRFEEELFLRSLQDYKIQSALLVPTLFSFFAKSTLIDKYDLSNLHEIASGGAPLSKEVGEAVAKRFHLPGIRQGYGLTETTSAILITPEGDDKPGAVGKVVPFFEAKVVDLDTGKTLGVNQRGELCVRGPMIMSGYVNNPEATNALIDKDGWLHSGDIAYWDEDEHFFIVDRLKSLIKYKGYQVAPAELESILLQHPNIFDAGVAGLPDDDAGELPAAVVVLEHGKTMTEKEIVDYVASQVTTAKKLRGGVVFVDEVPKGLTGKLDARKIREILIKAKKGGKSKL

The structures appear in SMILES notation. Calls of active or inactive are those of the source.

As to `O=C1[C@H]2[C@H]3[C@H](O)[C@H](O)CC(=NO[C@@H]4O[C@H](CO)[C@@H](O)[C@H](O)[C@H]4O)[C@@H]3CC[C@H]2C(=O)N1Cc1ccc2c(c1)OCO2`, the composite z-score with Albumin (Bos taurus) is -0.037; in [2], -0.004; in test [3], -0.18; in test [4], 0.376; in test [5], 0.542; in [6], -0.211. The composite z-score stood at 0.907 with Sam68 (KHDRBS1); 0.538 in test [7]; 0.211 in [8]; 0.715 in test [9]; 0.782 in test [10]; 0.293 in test [11]. Besides, the composite z-score is 0.78 in test [12]; 0.449 in [13]; 0.289 in test [14]; 0.716 with Lefty1; 0.63 in test [16]. For the same compound, the composite Z-score in [1] was 0.484 (inactive). The z-score in [15] was -0.789; in test [17], 0.949 (inactive).
For the compound `CC(C)CON=C1C[C@@H](O)[C@@H](O)[C@@H]2[C@@H]3C(=O)N(C[C@@H]4CCCO4)C(=O)[C@@H]3CC[C@H]12`, the composite z-score with Albumin (Bos taurus) was -0.3; in test [2], -0.101; in test [3], -0.0659; in test [4], 0.0765; in test [5] it was 0.737; in [6], -0.193. In addition, the composite z-score in the test on Sam68 (KHDRBS1) is 0.697; in test [7], -0.0163; in test [8] it was 0.12; in [9] it was 0.361; in test [10], 0.625; in test [11] it was 0.0201. In addition, the composite z-score was 0.286 in test [12]; 0.268 in [13]; 0.911 in [14]; 0.541 with Lefty1; 0.0098 in test [16]. Further, the composite Z-score in test [1] is -0.311 (inactive). In addition, the z-score is -0.786 in test [15] and 1.01 (inactive) in test [17].
As to `CCCCCN1CC=CC23O[C@@H]4C=CCOC(=O)[C@@H]4[C@H]2C(=O)N(C(CO)C(C)C)[C@@H]3C1=O` (stereo not given in full), the composite z-score is 0.13 with Albumin (Bos taurus); -0.0328 in [2]; -0.13 in [3]; 0.286 in test [4]; -0.59 in [5]; 1.06 in test [6]. The composite z-score in the test on Sam68 (KHDRBS1) was -0.827; in [7], -0.326; in [8] it was 0.203; in [9] it was 0.373; in [10] it was -1.02; in test [11], -0.565. Also, the composite z-score in test [12] is -0.217; in test [13], 0.142; in [14], -0.533; with Lefty1, 0.0028; in test [16], -0.521. For the same compound, the composite Z-score in [1] was 0.252 (inactive). The z-score is -0.348 in test [15] and 0.281 (inactive) in test [17].
Consider `C[C@@H]1C=CCC(=O)OC[C@H](C)C(=O)OC[C@H]2O[C@H]1C=C[C@H]2O`, for which the composite z-score with Albumin (Bos taurus) was 0.411; in test [2] it was 0.2; in test [3], -0.0795; in [4] it was 0.116; in test [5] it was 0.544; in [6] it was 0.0137. In addition, the composite z-score in the test on Sam68 (KHDRBS1) is 0.0768; in test [7], 0.458; in test [8] it was 0.227; in [9] it was -0.31; in test [10], -0.307; in test [11], -0.174. Further, the composite z-score stood at 0.303 in test [12]; 0.208 in [13]; 0.577 in [14]; 0.781 with Lefty1; 0.59 in test [16]. Further, the composite Z-score in test [1] was -0.18 (inactive). Also, the results for the z-score in test [15] and in test [17] were 0.328 and -1.1 (inactive), respectively.
As to `O=C1[C@H]2[C@H]3[C@H](O)[C@H](O)CC(=NOC[C@@H](O)COCc4ccco4)[C@H]3CC[C@H]2C(=O)N1c1cccc(Oc2ccccc2)c1`, the composite z-score in the test with Albumin (Bos taurus) is 0.355; in test [2], -0.304; in test [3] it was -0.133; in [4], 0.364; in test [5] it was -0.607; in test [6], 0.137. The composite z-score with Sam68 (KHDRBS1) was -0.572; in [7], -0.573; in test [8], -0.785; in test [9], -0.304; in test [10], -0.438; in test [11], -0.112. The composite z-score is -1.32 in [12]; -0.924 in test [13]; -0.701 in test [14]; -0.021 in the test with Lefty1; 0.503 in [16]. The composite Z-score in [1] is -0.705 (inactive). The z-score in [15] is 0.89; in [17], 0.481 (inactive).
